PP5 inh: inhibitors of human protein phosphatase 5 (PP5). purified PP5c, OMFP substrate fluorescence. P53041. AID 1987. inhibition, % at 6.7 µM. 320,000 tested, 0.18% active;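 active means inhibition above the campaign's mean inhibition across all tested compounds plus 3 SD, cut at about 9.5% in these data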
Mdm2 MdmX PPI: disrupts the human Mdm2-MdmX interaction. SaOS-2 split-luciferase Mdm2/MdmX complementation, luminescence. inhibition, % at 8 µM. 330,000 tested, 3% active. AID 485346;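 active means inhibition of at least 50% at 8 µM in the primary screen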
Target sequence (O15151 whole entry, looked up): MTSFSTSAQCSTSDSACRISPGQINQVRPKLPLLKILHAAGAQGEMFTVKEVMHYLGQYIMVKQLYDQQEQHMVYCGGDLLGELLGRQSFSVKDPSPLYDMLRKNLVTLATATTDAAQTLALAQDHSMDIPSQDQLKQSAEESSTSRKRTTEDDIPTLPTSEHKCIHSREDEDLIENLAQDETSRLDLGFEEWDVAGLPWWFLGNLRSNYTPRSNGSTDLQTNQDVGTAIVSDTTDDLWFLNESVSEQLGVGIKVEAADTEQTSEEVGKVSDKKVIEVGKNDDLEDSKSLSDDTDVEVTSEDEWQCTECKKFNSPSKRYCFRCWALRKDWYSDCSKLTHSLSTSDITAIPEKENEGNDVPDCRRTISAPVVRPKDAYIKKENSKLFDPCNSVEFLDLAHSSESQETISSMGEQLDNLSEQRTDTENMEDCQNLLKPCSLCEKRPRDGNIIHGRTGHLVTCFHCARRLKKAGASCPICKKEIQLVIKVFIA
Target sequence (Q00987 whole entry, looked up): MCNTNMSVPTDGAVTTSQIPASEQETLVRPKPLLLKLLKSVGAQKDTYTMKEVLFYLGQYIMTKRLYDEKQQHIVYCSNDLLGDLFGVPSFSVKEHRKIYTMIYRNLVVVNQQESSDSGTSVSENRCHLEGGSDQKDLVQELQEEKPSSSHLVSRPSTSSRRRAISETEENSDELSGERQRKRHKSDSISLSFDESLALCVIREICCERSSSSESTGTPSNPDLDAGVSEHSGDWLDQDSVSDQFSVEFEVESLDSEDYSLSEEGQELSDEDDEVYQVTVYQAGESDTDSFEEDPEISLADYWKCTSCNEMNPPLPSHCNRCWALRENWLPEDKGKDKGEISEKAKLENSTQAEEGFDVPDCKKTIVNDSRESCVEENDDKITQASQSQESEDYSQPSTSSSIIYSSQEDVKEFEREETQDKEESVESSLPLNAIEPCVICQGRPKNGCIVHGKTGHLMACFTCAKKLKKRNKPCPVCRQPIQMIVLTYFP
Beta apoptosis: beta cell apoptosis inhibition; AID 435005; INS-1E cytokine-induced death, ATP luminescence, 48 h; percent of positive-control rescue, neutral wells zero; protection from apoptosis, % (concentration not given with the values); 300,000 tested, 0.8% active;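 active means Every replicate reaches about 75%, or at least half do and their mean reaches it too, limit read from the data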;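 further: higher means more ATP so stronger rescue from cytokine killing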
Calb FLC: affects C. albicans growth with fluconazole. C. albicans CaCi-2 (fluconazole-resistant clinical isolate) + fluconazole, Alamar Blue growth, 48 h. growth inhibition, % (no concentration beside the values). 300,000 tested, 0.57% active;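 active means growth inhibition above about 58% in most replicates, limit read from the data, passing the limit was not always enough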;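 further: all wells also contain fluconazole at 8 µg/ml as a sub-toxic cotreatment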
PP1 inh: blocks human PP1-alpha phosphatase, a PP5 counter-screen; purified PP1alpha, OMFP fluorescence; inhibition, % at 6.7 µM; 320,000 tested, 0.9% active;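 active means inhibition above the mean inhibition of all tested compounds plus 3 SD, computed separately for each screening campaign, cut at about 15% in these data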
CSC inhib: blocks cancer stem cells | cancer stem cell-like cells viability, luminescence | inhibition, % at 7.5 µM | 300,000 tested, 1.1% active; in the data active means inhibition above about 75%; tested in HMLE shEcad cells
Mdm2-MdmX conf: human Mdm2/MdmX binding inhibition, confirmed. shares compounds with Mdm2 MdmX PPI. luminescent assay. inhibition, % at 8 µM. 10,000 tested, 55% active. AID 489028; in the data active means inhibition above about 40%
Full FLuc ctr: inhibits full-length luciferase, flagging false Mdm2/MdmX hits | AID 504607 | inhibition, % at 8 µM | SaOS-2 full-length luciferase counterscreen, luminescence | shares compounds with Mdm2 MdmX PPI | 6,200 tested, 77% active;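 active means mean inhibition at 8 µM reaching about 37%, which flags the compound as non-specific, limit read from the data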;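 further: p53-null SaOS-2 cells with luciferase driven by a doxycycline-inducible promoter; compound on cells about two nights before reading with doxycycline added after day one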
Of the large screens only hits and unclear results are named; the others gave an inactive call (follow-up assays come after a bar, where shown). In the library only some 4.9% were active in any assay of this set; here they are far more common.

COc1ccccc1C1=NCc2nnc(C)n2-c2ccc(Cl)cc21	none (no result: Calb FLC)
CC(=O)O[C@@]12CO[C@@H]1C[C@@H](O)[C@@]1(C)C(=O)[C@H](O)C3=C(C)[C@@H](OC(=O)[C@H](O)[C@@H](NC(=O)c4ccccc4)c4ccccc4)C[C@@](O)([C@@H](OC(=O)c4ccccc4)C12)C3(C)C (stereo partly specified)	Mdm2 MdmX PPI 51 | Mdm2-MdmX conf 61 | Full FLuc ctr 48
O=c1c2ccccc2nc(/C=C/c2ccccc2)n1-c1ccccc1O	Mdm2 MdmX PPI 53, CSC inhib 90 | Mdm2-MdmX conf inactive
O=C1CCCN1c1ccc(S(=O)(=O)O)cc1 (tested in a mixture with another compound)	none
CCCCCC(=O)N[C@@H](c1ccccc1)[C@@H](O)C(=O)O[C@H]1C[C@@]2(O)[C@@H](OC(=O)c3ccccc3)C3[C@](C)(C(=O)[C@H](O)C(=C1C)C2(C)C)[C@@H](OC1OCC(O)C(O)C1O)C[C@H]1OC[C@@]31OC(C)=O (stereo partly specified)	Mdm2 MdmX PPI 57 | Mdm2-MdmX conf 60 | Full FLuc ctr 52
Cc1c2ccncc2c(C)c2c1[nH]c1ccccc12	Mdm2 MdmX PPI 98, Beta apoptosis 119, PP1 inh 31, CSC inhib 109 (no result: Calb FLC) | Mdm2-MdmX conf 92 | Full FLuc ctr inactive
Cc1cc(C(=O)CS(=O)c2ccc(F)cc2)cc(C)c1OC(=O)N(C)C (stereo unspecified)	none
COC(=O)C1=C(c2ccc(F)cc2OCc2ccccc2)C[C@@H]2CC[C@H]1N2C(=O)NC1CCN(Cc2ccccc2)CC1	Mdm2 MdmX PPI 76 (no result: Calb FLC) | Mdm2-MdmX conf inactive | Full FLuc ctr 60
COc1ccc(C2=NCc3nnc(C)n3-c3ccc(Cl)cc32)cc1Cl	Mdm2 MdmX PPI 65 | Mdm2-MdmX conf inactive
C/C=C(\C)C(=O)N[C@@H](c1ccccc1)[C@@H](O)C(=O)O[C@H]1C[C@@]2(O)[C@@H](OC(=O)c3ccccc3)C3[C@](C)(C(=O)[C@H](OC(C)=O)C(=C1C)C2(C)C)[C@H](O)C[C@H]1OC[C@@]31OC(C)=O (stereo partly specified)	none
O=c1cccc2n1CC1CC2CN(c2nc(N3CCCCC3)nc(N3CCCCC3)n2)C1 (stereo unspecified)	none
COc1ccc(CCNC2CCCCC2)cc1	none
O=c1c2ccccc2nc(/C=C/c2ccc(O)cc2)n1-c1ccccc1O	none
COC(=O)C1=C(c2ccccc2OCc2ccccc2)C[C@@H]2CC[C@H]1N2C(=O)NC1CCN(Cc2ccccc2)CC1	Mdm2 MdmX PPI 51 (no result: Calb FLC) | Mdm2-MdmX conf inactive
CC/C=C/CC(=O)N[C@@H](c1ccccc1)[C@@H](O)C(=O)O[C@H]1C[C@@]2(O)[C@@H](OC(=O)c3ccccc3)C3[C@](C)(C(=O)[C@H](OC(C)=O)C(=C1C)C2(C)C)[C@@H](O)C[C@H]1OC[C@@]31OC(C)=O (stereo partly specified)	Mdm2 MdmX PPI 69 (no result: Beta apoptosis) | Mdm2-MdmX conf 67 | Full FLuc ctr 48
CC[C@H](C)[C@@H]1O[C@@]2(C=CC1C)CC1C[C@@H](CC=C(C)C(O[C@H]3CC(OC)C(O[C@H]4CC(OC)C(O)C(C)O4)C(C)O3)C(C)C=CC=C3CO[C@@H]4C(O)C(C)=C[C@@H](C(=O)O1)[C@]34O)O2 (stereo partly specified)	Mdm2 MdmX PPI 85, CSC inhib 103 (no result: Calb FLC) | Mdm2-MdmX conf inactive
Cc1cccc(NC(=O)C(C)N2CC=C(c3ccccc3)CC2)c1 (stereo unspecified)	none
C=CCN1CC[C@]23c4c5ccc(O)c4OC2C(=O)CC[C@@]3(O)C1C5 (stereo partly specified)	none (no result: Calb FLC)
Cn1ncnc2c(=O)n(C)c(=O)nc1-2	PP5 inh 13, Mdm2 MdmX PPI 92, Beta apoptosis 125, PP1 inh 38, CSC inhib 176 | Mdm2-MdmX conf 84 | Full FLuc ctr inactive
COc1ccc(C[C@H]2NC[C@H](O)[C@H]2OC(C)=O)cc1	Mdm2 MdmX PPI 98, CSC inhib 79 (no result: Calb FLC) | Mdm2-MdmX conf 98 | Full FLuc ctr inactive
COc1cccc(NP(=O)(Oc2ccccc2)Oc2ccccc2)c1	Mdm2 MdmX PPI 58, CSC inhib 99 | Mdm2-MdmX conf 53 | Full FLuc ctr 37
CCC(C)C(=O)N[C@@H](c1ccccc1)[C@@H](O)C(=O)O[C@H]1C[C@@]2(O)[C@@H](OC(=O)c3ccccc3)C3[C@](C)(C(=O)[C@H](OC(C)=O)C(=C1C)C2(C)C)[C@@H](O)C[C@H]1OC[C@@]31OC(C)=O (stereo partly specified)	Mdm2 MdmX PPI 62 | Mdm2-MdmX conf 66 | Full FLuc ctr 39
c1ccc(CCCN2CCN(CCOC(c3ccccc3)c3ccccc3)CC2)cc1	Mdm2 MdmX PPI 50 (no result: Calb FLC) | Mdm2-MdmX conf inactive | Full FLuc ctr 80
CC1CCCC(C)N1/N=C/c1c[nH]c2ccc(Br)cc12 (stereo unspecified)	Mdm2 MdmX PPI 52 (no result: CSC inhib) | Mdm2-MdmX conf inactive
CCc1c(C)nc(N)nc1N1N=C1SCCOc1ccccc1	none
COC(=O)[C@@H]1[C@@H](C(=O)OC)C2(c3ccccc3-c3ccccc32)N(c2ccc(Cl)cc2)N1C#N	Mdm2 MdmX PPI 101 | Mdm2-MdmX conf inactive
COC(=O)C1=C(c2cccc(OCc3ccccc3)c2)C[C@@H]2CC[C@H]1N2C(=O)NCCCc1ccccc1	none (no result: Calb FLC)
O=c1c2ccccc2nc(/C=C/c2ccccc2)n1-c1ccc(O)cc1	none
COC(=O)C[C@]1(C(=O)OC)CN(C#N)N(c2ccc(Cl)cc2)C12c1ccccc1-c1ccccc12	Mdm2 MdmX PPI 99, Beta apoptosis 112 | Mdm2-MdmX conf inactive
N=C1c2ccccc2CN1c1ccc(F)c([N+](=O)[O-])c1	Mdm2 MdmX PPI 53 | Mdm2-MdmX conf inactive
Fc1ccc(C(OCCN2CCCC2)c2ccc(F)cc2)cc1	none (no result: Beta apoptosis, CSC inhib)

Screening data (PubChem BioAssay)
